We go through 4 molecules from PubChem BioAssay (EPA / NIEHS).

Usually AC50 stands for the midpoint of the concentration-response curve, whichever way the signal moves.

Assay [1] in a line: ATG_PBREM_CIS: Attagene CIS-FACTORIAL HepG2 Assay for human Phenobarbital-responsive Enhancer Module (PBREM) (AID 2282955). The conditions noted are these: HepG2 PBREM cis-reporter, Attagene multiplexed transcription; actives raise or lower the signal. The essentials: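 Fluorescence of labelled reporter cDNA fragments, resolved by capillary electrophoresis, gives mRNA induction in transfected HepG2 cells treated for 24 h; DMSO serves as negative control and baseline.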

Assay [2] concerns the target Paired box protein Pax-6 (Homo sapiens) (UniProt P26367). The experiment in a line: ATG_Pax6_CIS: Attagene CIS-FACTORIAL HepG2 Assay for human Paired Box 6 (PAX6) (AID 2282956). As to conditions: HepG2 CIS-FACTORIAL PAX6 reporter transcription, RNA readout; actives raise or lower the signal. An outline of the steps: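 Multiplexed cis-reporter HepG2 system; 24 h treatment; reporter mRNA read by RT-PCR/CE fluorescence; bidirectional fit vs DMSO.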

Assay [3] in a line: ATG_PXRE_CIS: Attagene CIS-FACTORIAL HepG2 Assay for human Pregnane X Receptor Element (PXRE) (AID 2282957). The conditions noted are these: HepG2 Attagene CIS-FACTORIAL PXRE reporter, mRNA; actives raise or lower the signal. An outline of the steps:
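Cells: HepG2, transiently transfected reporter units under cis promoter control. Exposure: 24 h. Detection: reporter mRNA via RT-PCR/CE fluorescence; bidirectional fitting, DMSO-referenced.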

Assay [4] in a line: ATG_PPRE_CIS: Attagene CIS-FACTORIAL HepG2 Assay for human Peroxisome Proliferator-activated Response Element (PPRE) (AID 2282958). As to conditions: HepG2 PPRE cis-element reporter, Attagene transcription factor profiling; actives raise or lower the signal. The essentials:
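Cells are first transfected transiently with the multiplexed reporter library, then dosed for 24 h. Total RNA is reverse-transcribed, amplified, fluorescently end-labeled and HpaI-cut before capillary electrophoresis; activity is fitted bidirectionally against DMSO controls.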

Assay [5] in a line: ATG_RORE_CIS: Attagene CIS-FACTORIAL HepG2 Assay for human RAR-related Orphan Receptor Element (RORE) (AID 2282959). The conditions noted are these: HepG2 Attagene cis-factorial RORE reporter, mRNA; actives raise or lower the signal. The essentials:
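Cells were HepG2 carrying transfected cis-regulated reporter constructs, dosed for 24 hours. Total RNA was reverse-transcribed and reporter cDNA amplified, fluorescently labeled and sized by capillary electrophoresis. Activity was fitted bidirectionally relative to DMSO.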

A short description of assay [6]: ATG_Sox_CIS: Attagene CIS-FACTORIAL HepG2 Assay for human SRY-box transcription factor (SOX) (AID 2282960). As to conditions: HepG2 Attagene cis-factorial SOX reporter, mRNA; actives raise or lower the signal. The essentials: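 Transient MRTU transfection of HepG2; 24 h compound incubation; TriZol RNA, oligo(dT) RT, PCR, 6-FAM primer extension, HpaI cut, CE. Bidirectional fit, DMSO = baseline.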

For assay [7], the target named is Transcription factor Sp1 (Homo sapiens) (UniProt P08047). Description: ATG_Sp1_CIS: Attagene CIS-FACTORIAL HepG2 Assay for human Specificity Protein 1 (Sp1) (AID 2282961). The conditions noted are these: HepG2 Sp1 cis-reporter transcription, actives raise or lower the signal. The essentials:
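Endogenous Sp1 activity was gauged in human liver HepG2 cells bearing transfected reporter units under a cis-regulating promoter. After 24 h dosing, reporter mRNA was quantified by RT-PCR with capillary electrophoresis, and activity fitted bidirectionally versus DMSO.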

A short description of assay [8]: ATG_SREBP_CIS: Attagene CIS-FACTORIAL HepG2 Assay for human Sterol Regulatory Element Binding (SREBP) (AID 2282962). The conditions noted are these: HepG2 Attagene cis-factorial SREBP reporter, mRNA; actives raise or lower the signal. An outline of the steps: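 mRNA induction of transfected cis-promoter reporters in HepG2 cells, 24 h post-dose. Detection: RT-PCR with 6-FAM-labelled products, HpaI digest, capillary electrophoresis. DMSO served as negative control and baseline.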

Assay [9] has as its target Signal transducer and activator of transcription 3 (Homo sapiens) (UniProt P40763). Description: ATG_STAT3_CIS: Attagene CIS-FACTORIAL HepG2 Assay for human Signal Transducer and Activator of Transcription 3 (STAT3) (AID 2282963). As to conditions: HepG2, Attagene cis-factorial STAT3 reporter transcription; actives raise or lower the signal. An outline of the steps: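 Endogenous STAT3-responsive cis-element activity was read in transiently transfected HepG2 cells after 24 h treatment. Reporter transcripts were quantified via RT-PCR and capillary electrophoresis, with DMSO as negative control and bidirectional curve fitting.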

Assay [10] is described as follows: ATG_TA_CIS: Attagene CIS-FACTORIAL HepG2 Assay for human TA Basal Promoter (AID 2282964). The conditions noted are these: HepG2 Attagene CIS-factorial TA basal promoter reporter; actives raise or lower the signal. The essentials: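 Read-out: fluorescent reporter-transcript fragments resolved by capillary electrophoresis after RT-PCR and HpaI digestion. Source: HepG2 cells carrying transiently transfected multi-reporter cis constructs, treated 24 h. Endpoint fitted bidirectionally relative to DMSO.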

Assay [11] can be described thus: ATG_TCF_b_cat_CIS: Attagene CIS-FACTORIAL HepG2 Assay for human T-Cell-Factor with beta-catenin (TCF/b-cat) (AID 2282965). The conditions noted are these: HepG2 TCF/beta-catenin cis-reporter transcription, actives raise or lower the signal. An outline of the steps:
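Endogenous TCF/LEF activity read as reporter transcript level via RT-PCR and capillary electrophoresis fluorescence in transfected HepG2, 24 h exposure; gain or loss of signal fitted against DMSO controls.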

Assay [12] is described as follows: ATG_TAL_CIS: Attagene CIS-FACTORIAL HepG2 Assay for human TAL Basal Promoter (AID 2282966).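 Further: background control endpoint measuring basal TAL promoter reporter mRNA not a specific factor.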 The conditions noted are these: HepG2 Attagene cis-factorial TAL promoter reporter; actives raise or lower the signal. An outline of the steps: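 RT-PCR plus capillary electrophoresis quantifies reporter mRNA induction in transiently transfected HepG2 cells after 24 h chemical treatment. DMSO serves as negative control and baseline for bidirectional fitting.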

A short description of assay [13]: ATG_TGFb_CIS: Attagene CIS-FACTORIAL HepG2 Assay for human Transforming Growth Factor (TGF) (AID 2282967). As to conditions: HepG2 Attagene CIS TGFb reporter, mRNA transcription; actives raise or lower the signal. An outline of the steps:
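Transient MRTU transfection of HepG2 (FuGene 6). Dose 24 h. TriZol RNA, oligo(dT) RT, PCR, 6-FAM primer extension, HpaI cut, CE. Bidirectional fit, DMSO = baseline.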

Assay [14] is described as follows: ATG_VDRE_CIS: Attagene CIS-FACTORIAL HepG2 Assay for human Vitamin D Receptor Element (VDRE) (AID 2282968). The conditions noted are these: HepG2 VDRE cis-reporter transcription, actives raise or lower the signal. An outline of the steps:
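Reporter mRNA induction, quantified by capillary electrophoresis of fluorescently labelled RT-PCR products, was read 24 h after dosing HepG2 cells carrying transiently transfected cis-regulated reporter units; gain or loss relative to DMSO.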

The target of assay [15] is Estrogen receptor (Homo sapiens) (UniProt P03372). Description: ATG_ERa_TRANS: Attagene TRANS-FACTORIAL HepG2 Assay for human Estrogen Receptor alpha (ERa) (AID 2282970; active means hit-call score of the fitted dose curve at least 0.9, where 1 is the maximum). The conditions noted are these: HepG2 Attagene TRANS ERa GAL4 reporter, mRNA. An outline of the steps:
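Cells: HepG2, transiently transfected. Construct: GAL4-UAS reporter units regulated by exogenous NR-Gal4 chimeras. Time: 24 h. Detection: reporter mRNA by RT-PCR, capillary electrophoresis, fluorescence. Baseline: DMSO, upward fitting.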

Assay [16] concerns the target X-box-binding protein 1 (Homo sapiens) (UniProt P17861). The experiment in a line: ATG_Xbp1_CIS: Attagene CIS-FACTORIAL HepG2 Assay for human X-box Binding Protein 1 (XBP1) (AID 2282972). As to conditions: HepG2 XBP1 cis-element reporter, Attagene multiplex; actives raise or lower the signal. An outline of the steps:
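Fluorescence-labelled cDNA fragments from reporter transcripts, separated by capillary electrophoresis, give the signal. Source: HepG2 cells transfected with promoter-driven reporter units, harvested 24 h post-dose. DMSO served as reference for bidirectional curve fitting.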

The nature of assay [17]: ATG_M_19_TRANS: Attagene TRANS-FACTORIAL HepG2 Assay for M19 Transcription Factor (Internal Marker) (AID 2282974; active means hit-call score of the fitted dose curve at least 0.9, where 1 is the maximum). As to conditions: HepG2 Attagene TRANS-FACTORIAL M19 internal marker reporter. An outline of the steps: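 Cells: human HepG2, transiently transfected with multiplexed reporter transcription units. Exposure: 24 h. Detection: RT-PCR of reporter mRNA with capillary electrophoresis. Analysis: gain-of-signal vs DMSO.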

Assay [18] is described as follows: ATG_GAL4_TRANS: Attagene TRANS-FACTORIAL HepG2 Assay for GAL4 (Internal Marker) (AID 2282976; active means hit-call score of the fitted dose curve at least 0.9, where 1 is the maximum). The conditions noted are these: HepG2 Attagene TRANS GAL4 internal marker reporter. An outline of the steps:
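In transfected human HepG2 liver cells dosed 24 h, GAL4 reporter mRNA serves as a baseline marker. Detection by RT-PCR with fluorescent capillary electrophoresis, activity fitted upward relative to DMSO.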

Assay [19] deals with Nuclear receptor subfamily 1 group I member 3 (Homo sapiens) (UniProt Q14994). The experiment in a line: ATG_CAR_TRANS: Attagene TRANS-FACTORIAL HepG2 Assay for human Constitutive Androstane Receptor (CAR) (AID 2282969; active means hit-call score of the fitted dose curve at least 0.9, where 1 is the maximum;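 further: activators raise reporter mRNA above DMSO so AC50 marks induction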). As to conditions: HepG2 Attagene TRANS-FACTORIAL CAR reporter. An outline of the steps:
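Readout is reporter mRNA induction, quantified by fluorescent primer extension and capillary electrophoresis after RT-PCR. Cells were HepG2 transiently carrying chimeric NR-Gal4 constructs with GAL4-UAS reporters, treated for 24 h; activity scored upward from DMSO.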

Assay [20] has as its target Steroid hormone receptor ERR1 (Homo sapiens) (UniProt P11474). Description: ATG_ERRa_TRANS: Attagene TRANS-FACTORIAL HepG2 Assay for human Estrogen-Related Receptor alpha (ERRa) (AID 2282971; active means hit-call score of the fitted dose curve at least 0.9, where 1 is the maximum). As to conditions: HepG2 Attagene TRANS reporter, ERRa transactivation. An outline of the steps: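 Reporter transcripts from ERRa-Gal4 chimera activity measured in transiently transfected human HepG2 cells 24 hours after dosing, using RT-PCR with 6-FAM primer extension, HpaI digestion and capillary electrophoresis; DMSO is baseline.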

The structures appear in SMILES notation. Inconclusive results are not listed. Activity calls are given as the source filed them. How the source made its calls, unless noted: active means hit-call score of the fitted dose curve at least 0.9, where 1 is the maximum; inactive means score below 0.9.

Chain of Transcription factor Sp1 (Homo sapiens) (P08047 whole entry, looked up): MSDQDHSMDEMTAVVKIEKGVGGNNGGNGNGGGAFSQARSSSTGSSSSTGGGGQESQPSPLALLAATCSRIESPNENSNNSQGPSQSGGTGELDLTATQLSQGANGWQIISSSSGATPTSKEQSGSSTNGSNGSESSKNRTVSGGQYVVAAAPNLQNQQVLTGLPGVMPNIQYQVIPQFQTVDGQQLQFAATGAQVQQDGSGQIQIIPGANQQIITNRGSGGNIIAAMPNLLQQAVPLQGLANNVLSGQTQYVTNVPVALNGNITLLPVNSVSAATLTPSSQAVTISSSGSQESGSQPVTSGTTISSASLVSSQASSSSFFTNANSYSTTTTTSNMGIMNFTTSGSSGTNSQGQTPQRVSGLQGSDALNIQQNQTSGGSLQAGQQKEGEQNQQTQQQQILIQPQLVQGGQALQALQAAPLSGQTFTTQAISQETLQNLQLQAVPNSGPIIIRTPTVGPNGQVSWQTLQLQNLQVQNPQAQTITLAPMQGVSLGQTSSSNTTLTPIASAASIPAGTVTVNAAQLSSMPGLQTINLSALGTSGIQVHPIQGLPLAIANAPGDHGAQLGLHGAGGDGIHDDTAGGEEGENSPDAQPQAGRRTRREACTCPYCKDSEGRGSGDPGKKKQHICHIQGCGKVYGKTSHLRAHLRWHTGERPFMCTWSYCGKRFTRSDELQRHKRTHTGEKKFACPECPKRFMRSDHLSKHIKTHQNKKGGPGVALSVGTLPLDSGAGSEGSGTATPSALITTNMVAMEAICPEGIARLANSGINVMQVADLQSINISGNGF
Chain of X-box-binding protein 1 (Homo sapiens) (P17861 whole entry, looked up, the tested form may be a part): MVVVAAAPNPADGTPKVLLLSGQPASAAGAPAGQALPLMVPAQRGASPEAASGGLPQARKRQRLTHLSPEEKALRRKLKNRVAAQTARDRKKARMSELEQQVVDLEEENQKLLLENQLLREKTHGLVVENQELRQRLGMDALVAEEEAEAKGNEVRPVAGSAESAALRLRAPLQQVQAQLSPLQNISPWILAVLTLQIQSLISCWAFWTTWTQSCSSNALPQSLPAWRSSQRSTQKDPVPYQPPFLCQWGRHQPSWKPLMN
Chain of Paired box protein Pax-6 (Homo sapiens) (P26367 whole entry, looked up): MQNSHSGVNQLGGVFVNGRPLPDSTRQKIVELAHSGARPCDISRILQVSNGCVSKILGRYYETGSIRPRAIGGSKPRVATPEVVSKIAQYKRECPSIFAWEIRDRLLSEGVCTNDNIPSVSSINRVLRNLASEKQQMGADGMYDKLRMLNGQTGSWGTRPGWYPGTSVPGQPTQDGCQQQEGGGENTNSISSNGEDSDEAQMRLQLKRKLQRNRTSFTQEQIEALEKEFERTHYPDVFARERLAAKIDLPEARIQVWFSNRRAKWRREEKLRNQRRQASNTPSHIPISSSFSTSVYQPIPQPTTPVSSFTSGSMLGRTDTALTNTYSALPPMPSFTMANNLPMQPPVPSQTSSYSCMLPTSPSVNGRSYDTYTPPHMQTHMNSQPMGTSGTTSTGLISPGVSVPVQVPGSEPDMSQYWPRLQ
Chain of Estrogen receptor (Homo sapiens) (P03372 whole entry, looked up, the tested form may be a part): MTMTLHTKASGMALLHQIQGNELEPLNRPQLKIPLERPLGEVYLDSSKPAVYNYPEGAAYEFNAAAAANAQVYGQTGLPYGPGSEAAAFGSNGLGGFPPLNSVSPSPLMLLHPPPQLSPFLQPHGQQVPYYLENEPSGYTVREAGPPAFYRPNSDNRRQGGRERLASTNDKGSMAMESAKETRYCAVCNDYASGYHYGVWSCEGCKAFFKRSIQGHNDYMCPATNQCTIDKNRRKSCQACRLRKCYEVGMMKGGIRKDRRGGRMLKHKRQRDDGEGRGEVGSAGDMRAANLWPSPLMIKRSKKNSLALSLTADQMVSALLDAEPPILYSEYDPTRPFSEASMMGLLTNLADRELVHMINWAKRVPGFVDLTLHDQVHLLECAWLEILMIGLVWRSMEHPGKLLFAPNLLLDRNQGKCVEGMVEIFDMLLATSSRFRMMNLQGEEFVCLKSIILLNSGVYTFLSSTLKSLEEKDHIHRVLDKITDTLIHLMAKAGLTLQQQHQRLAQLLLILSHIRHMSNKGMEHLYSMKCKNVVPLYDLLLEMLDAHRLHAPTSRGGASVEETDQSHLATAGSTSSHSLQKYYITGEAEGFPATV
Chain of Signal transducer and activator of transcription 3 (Homo sapiens) (P40763 whole entry, looked up): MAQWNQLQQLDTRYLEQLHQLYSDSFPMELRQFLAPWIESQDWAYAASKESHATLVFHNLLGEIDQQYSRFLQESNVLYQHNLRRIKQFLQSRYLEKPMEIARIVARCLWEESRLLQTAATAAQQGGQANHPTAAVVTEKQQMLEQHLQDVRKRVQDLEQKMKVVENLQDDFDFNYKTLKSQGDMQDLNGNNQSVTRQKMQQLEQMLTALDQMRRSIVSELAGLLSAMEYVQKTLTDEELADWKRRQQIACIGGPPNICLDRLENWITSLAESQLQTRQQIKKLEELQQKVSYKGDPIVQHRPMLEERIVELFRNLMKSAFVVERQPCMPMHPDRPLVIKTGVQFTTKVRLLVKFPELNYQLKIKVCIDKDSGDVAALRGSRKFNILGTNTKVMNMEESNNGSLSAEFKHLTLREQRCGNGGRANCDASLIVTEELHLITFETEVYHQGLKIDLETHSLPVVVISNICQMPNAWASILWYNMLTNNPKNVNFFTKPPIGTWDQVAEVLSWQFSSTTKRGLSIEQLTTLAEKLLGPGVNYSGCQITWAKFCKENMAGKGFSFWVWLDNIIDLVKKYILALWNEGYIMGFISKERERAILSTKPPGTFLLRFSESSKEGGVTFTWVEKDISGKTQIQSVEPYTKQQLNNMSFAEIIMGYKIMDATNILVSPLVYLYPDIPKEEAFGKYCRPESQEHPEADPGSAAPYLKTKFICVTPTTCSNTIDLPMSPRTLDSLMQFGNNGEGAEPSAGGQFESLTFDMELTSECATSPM
Chain of Nuclear receptor subfamily 1 group I member 3 (Homo sapiens) (Q14994 whole entry, looked up, the tested form may be a part): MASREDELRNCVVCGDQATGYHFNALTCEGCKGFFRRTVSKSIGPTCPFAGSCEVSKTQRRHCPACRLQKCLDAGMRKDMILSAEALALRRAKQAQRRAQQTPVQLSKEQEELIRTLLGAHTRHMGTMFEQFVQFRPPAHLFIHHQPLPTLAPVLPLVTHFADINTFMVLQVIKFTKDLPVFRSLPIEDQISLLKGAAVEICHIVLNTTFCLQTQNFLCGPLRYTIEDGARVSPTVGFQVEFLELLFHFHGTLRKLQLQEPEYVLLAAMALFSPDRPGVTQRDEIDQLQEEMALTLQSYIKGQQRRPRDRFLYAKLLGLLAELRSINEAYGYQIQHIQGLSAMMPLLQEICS
Chain of Steroid hormone receptor ERR1 (Homo sapiens) (P11474 whole entry, looked up, the tested form may be a part): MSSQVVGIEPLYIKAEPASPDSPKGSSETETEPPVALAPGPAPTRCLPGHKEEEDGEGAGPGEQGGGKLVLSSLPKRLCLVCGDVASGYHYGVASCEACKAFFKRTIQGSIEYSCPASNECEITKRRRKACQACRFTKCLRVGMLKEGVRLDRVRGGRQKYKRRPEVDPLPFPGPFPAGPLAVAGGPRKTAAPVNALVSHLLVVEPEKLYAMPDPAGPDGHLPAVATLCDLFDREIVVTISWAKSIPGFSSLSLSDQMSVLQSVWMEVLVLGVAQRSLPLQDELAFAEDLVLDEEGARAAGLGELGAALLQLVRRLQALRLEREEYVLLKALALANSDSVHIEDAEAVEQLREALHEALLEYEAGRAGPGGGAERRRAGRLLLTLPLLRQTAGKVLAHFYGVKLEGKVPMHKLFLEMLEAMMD

For the molecule `CC(CCC(=O)O)(c1ccc(O)cc1)c1ccc(O)cc1`, the result in assay [1], in assay [2], in [4], in assay [5], in assay [6] and in assay [7] was inactive. Also, the molecule was called inactive in [8], in [9], in assay [10], in assay [11], in assay [12] and in assay [13]. The molecule was classed as inactive in [14], in assay [16], in assay [17] and in [18]. For the same molecule, the AC50 in assay [3] was 27.5 µM (active); in [15] it was 16.4 µM (active).

On to `CC(C)c1cccc(C(C)C)c1N`, for which the result in [1], in assay [2], in [4], in assay [5], in [6] and in assay [7] was inactive. In addition, the molecule was called inactive in assay [8], in assay [9], in assay [10], in assay [11], in assay [12] and in assay [13]. For the same molecule, the outcome in assay [14], in assay [19], in [15], in [16] and in assay [18] was inactive. The half-maximal activity concentration (AC50) in assay [3] is 29.5 µM (active).

On to `CCCCCCOC(=O)CCCCC(=O)OCCCCCC`, for which the outcome in assay [1], in assay [2], in assay [4], in [5], in [6] and in assay [7] was inactive. For the same molecule, the call in assay [8], in [9], in assay [10], in [11], in [12] and in assay [13] was inactive. In addition, the molecule was called inactive in assay [14], in assay [15], in [20], in assay [16] and in assay [18]. The half-maximal activity concentration (AC50) in [3] is 19.8 µM (active).

Take `O=C1CCCCCCCCCCC1`: the concentration at half-maximal activity (AC50) in assay [1] is 22.2 µM (active); in assay [3], 8.96 µM (active); in [15], 21.2 µM (active). Moreover, the molecule was classed as inactive in assay [2], in assay [4], in [5], in [6], in assay [7] and in assay [8]. Besides, the molecule was called inactive in assay [9], in [11], in assay [12], in assay [13] and in assay [19].
